{"source": "ChEMBL document CHEMBL3433997", "about": "“St. Jude Leishmania screening dataset” (2016)"}
{"biological_target": "Hexose transporter 1 (Plasmodium falciparum) (UniProt O97467)", "assay": "ST_JUDE_LEISH: Cytotoxicity at 2uM final concentration against transgenic Leishmania Mexicana promastigotes LmPfHT that are glucose transport deficient and complemented with the Plasmodium falciparum hexose transporter. Activity is measured by DNA content using SYBR green in vitro", "format": "functional", "units": {"inhibition": "%"}}
{"compound": "COc1ccc2[nH]c(C)cc(=NN=Cc3ccc(Cl)cc3)c2c1", "inhibition": 6.41}
{"compound": "O=C(NCCCN1CCC(Cc2ccccc2)CC1)c1cc2c(Cl)nc3ccccc3c2s1", "inhibition": 1.9}
{"compound": "FC(F)(F)c1cc(Nc2ccc(Oc3ccccc3)cc2)c2cc(-c3ccncc3)ccc2n1", "inhibition": 0.41}
{"compound": "COc1ccc(-c2ccnc(-c3cccc(-c4ccccn4)n3)c2)cc1", "inhibition": 24.9}
{"compound": "COc1ccc(Cl)cc1N1CCN(CCCNC(=O)c2ccc(-c3nc4c(C)cccc4[nH]3)s2)CC1", "inhibition": -0.51}
{"compound": "O=S(=O)(NCCN1CCCC1)c1cccc(-c2cccc(CNCc3ccc(F)cc3)c2)c1", "inhibition": 2.85}
{"compound": "O=C(NCC1CCC(C(=O)NCCN2CCCCC2)CC1)c1ccc(O)c(-c2ccc(Cl)c(Cl)c2)c1", "note": "(stereo not given)", "inhibition": 0.49}
{"compound": "O=C(/C=C/c1ccc(Cl)cc1)NCCCCCN1CCC(C(=O)Nc2ccc(Cl)cc2)CC1", "inhibition": 0.51}
{"compound": "CC(C)N1CCC(NC(=O)N2CCCN(c3ncnc4cc(-c5ccccc5)sc34)CC2)CC1", "inhibition": 2.28}
{"compound": "O=C(Nc1cccc(-c2nc3ccccc3[nH]2)c1)c1cccc(NC(=O)c2ccco2)c1", "inhibition": 2.09}
{"compound": "O=C(Nc1ccc(Cl)cc1)NC1CCN(CCCCCNC(=O)C2CC2c2ccc(Cl)c(Cl)c2)CC1", "note": "(stereo not given)", "inhibition": 9.43}
{"compound": "CC(C)NCc1cc(Nc2ccnc3cc(Cl)ccc23)ccc1O", "inhibition": 1.48}
{"compound": "CC1CCCCC1N(C)C1CCN(CCCNC(=O)C=Cc2ccc(Cl)cc2Cl)CC1", "note": "(stereo not given)", "inhibition": -1.99}
{"compound": "COc1ccc(CN2CCC(N3CC(c4ccccc4)(c4ccccc4)OCC3=O)C2)c(O)c1", "note": "(stereo not given)", "inhibition": -0.28}
{"compound": "Cc1nnsc1C(=O)Nc1cccc(-c2cccc(-c3nc4ccccc4[nH]3)c2)c1", "inhibition": 0.03}
{"compound": "CCC(C)NCc1c(O)ccc2c(CNC(C)CC)c(O)ccc12", "note": "(stereo not given)", "inhibition": 3.63}
{"compound": "CC(=O)c1ccc(S(=O)(=O)N2CCC(C(=O)Nc3ccccc3N3CCCC3)CC2)cc1", "inhibition": 0.67}
{"compound": "Cc1cccc2nc(-c3cccc(-c4cccc(NC(=O)c5ccncc5)c4)c3)[nH]c12", "inhibition": 3.01}
{"compound": "CCCCCCCn1c2c(c(=N)c3c1CCC3)CCCC2", "inhibition": 90.8}
{"compound": "CCOc1ncccc1CN1CCC(N2CCc3cc(NC(=O)c4cc(C)on4)ccc32)C1", "note": "(stereo not given)", "inhibition": 0.36}
{"compound": "CC(C)(CNCCOc1ccc(Cl)cc1)c1nc(-c2ccnc(N)n2)c(-c2ccc(Cl)c(O)c2)[nH]1", "inhibition": 1.8}
{"compound": "CC(C)C[C@H](NC(=O)c1cc2ccccc2s1)C(=O)N[C@H]1CCN(Cc2ccc(I)c(OCCN3CCCC3)c2)C1", "inhibition": -1.55}
{"compound": "N=C(N)NCCN(Cc1ccccc1)c1ccccc1", "inhibition": 1.13}
{"compound": "CCOCCCn1c(=N)c(C(=O)NCc2ccc(OC)cc2)cc2c(=O)n3cccc(C)c3nc21", "inhibition": 5.36}
{"compound": "CCCCCN1CCC(NC(=O)c2ccc(C(=O)Nc3ccc(C(C)C)cc3)cc2)C1", "note": "(stereo not given)", "inhibition": 1.41}
{"compound": "COc1cccc(-c2cc(-c3ccc(NC(=O)c4ccccc4)cc3)c3c(N)ncnc3n2)c1", "inhibition": 0.31}
{"compound": "CN1CCCC(CN2CCN(Cc3cccc(-c4ccc(-c5nc6cc(F)ccc6[nH]5)cc4)c3)CC2)C1", "note": "(stereo not given)", "inhibition": 1.97}
{"compound": "O=C(Nc1ccccc1)N(Cc1cccc(-c2cccc(CNCc3ccc4c(c3)OCO4)c2)c1)C1CCN(Cc2ccccc2)CC1", "inhibition": 1.69}
{"compound": "Cc1ccc(C)c(Cn2c(N3CCC(C(=O)NCc4cccs4)CC3)nc3ccccc32)c1", "inhibition": 4.2}
{"compound": "CC(C)CNCc1ccc(-c2ccccc2CNC2CCN(Cc3ccccc3)CC2)cc1", "inhibition": 7.66}
{"compound": "OCc1c(Cl)cc(Cl)cc1CNCCCNc1nc2ccccc2[nH]1", "inhibition": 6.27}
{"compound": "O=C(/C=C/c1cccc(Br)c1)NCCCCCN1CCC(c2c[nH]c3ccccc23)CC1", "inhibition": 2.1}
{"compound": "Cc1ccc(C2CC(=O)CC(c3ccccn3)C2[N+](=O)[O-])cc1", "note": "(stereo not given)", "inhibition": 0.92}
{"compound": "O=C(Nc1cccc(CN2CCN(Cc3ccc(O)cc3)CC2)c1)c1ccc(Cl)c(Cl)c1", "inhibition": 5.27}
{"compound": "CCCCCCN1CCCN(Cc2ccc(C(=O)Nc3ccc(CC)cc3)cc2)CC1", "inhibition": 10.9}
{"compound": "CNC(=O)NC1CCN(Cc2c(-c3cccs3)nc3ccccc3c2C(=O)N[C@@H](C)C2CCCCC2)CC1", "inhibition": 0.94}
{"compound": "CCC(ON1C(N)=NC(N)=NC1(C)C)c1ccccc1", "note": "(stereo not given)", "inhibition": -0.45}
{"compound": "OCCNc1nc(Nc2ccc(F)cc2)nc2ccccc12", "inhibition": 3.35}
{"compound": "Cc1cccc(CNc2nc(C)cc(N[C@@H](CC(C)C)C(=O)NCc3cccc(F)c3)n2)c1", "inhibition": 3.4}
{"compound": "CCn1c(-c2nonc2N)nc2c(-c3cccc(Cl)c3)ncc(OCCCNCc3cnc(C)nc3N)c21", "inhibition": -3.01}
{"biological_target": "Glucose transporter (Leishmania mexicana) (UniProt O61059)", "assay": "ST_JUDE_LEISH: Cytotoxicity at 2uM final concentration against transgenic Leishmania Mexicana promastigotes LmGT2 that are glucose transport deficient and complemented with the L. Mexicana glucose transporter 2. Activity is measured by DNA content using SYBR green in vitro", "format": "functional", "units": {"inhibition": "%"}}
{"compound": "COc1ccc2[nH]c(C)cc(=NN=Cc3ccc(Cl)cc3)c2c1", "inhibition": -0.5}
{"compound": "O=C(NCCCN1CCC(Cc2ccccc2)CC1)c1cc2c(Cl)nc3ccccc3c2s1", "inhibition": -0.45}
{"compound": "FC(F)(F)c1cc(Nc2ccc(Oc3ccccc3)cc2)c2cc(-c3ccncc3)ccc2n1", "inhibition": -0.05}
{"compound": "COc1ccc(-c2ccnc(-c3cccc(-c4ccccn4)n3)c2)cc1", "inhibition": 2.98}
{"compound": "COc1ccc(Cl)cc1N1CCN(CCCNC(=O)c2ccc(-c3nc4c(C)cccc4[nH]3)s2)CC1", "inhibition": -1.08}
{"compound": "O=S(=O)(NCCN1CCCC1)c1cccc(-c2cccc(CNCc3ccc(F)cc3)c2)c1", "inhibition": -2.32}
{"compound": "O=C(NCC1CCC(C(=O)NCCN2CCCCC2)CC1)c1ccc(O)c(-c2ccc(Cl)c(Cl)c2)c1", "note": "(stereo not given)", "inhibition": 0.18}
{"compound": "O=C(/C=C/c1ccc(Cl)cc1)NCCCCCN1CCC(C(=O)Nc2ccc(Cl)cc2)CC1", "inhibition": 2.24}
{"compound": "CC(C)N1CCC(NC(=O)N2CCCN(c3ncnc4cc(-c5ccccc5)sc34)CC2)CC1", "inhibition": 0.31}
{"compound": "O=C(Nc1cccc(-c2nc3ccccc3[nH]2)c1)c1cccc(NC(=O)c2ccco2)c1", "inhibition": 0.63}
{"compound": "O=C(Nc1ccc(Cl)cc1)NC1CCN(CCCCCNC(=O)C2CC2c2ccc(Cl)c(Cl)c2)CC1", "note": "(stereo not given)", "inhibition": 7.34}
{"compound": "CC(C)NCc1cc(Nc2ccnc3cc(Cl)ccc23)ccc1O", "inhibition": 1.69}
{"compound": "CC1CCCCC1N(C)C1CCN(CCCNC(=O)C=Cc2ccc(Cl)cc2Cl)CC1", "note": "(stereo not given)", "inhibition": 1.66}
{"compound": "COc1ccc(CN2CCC(N3CC(c4ccccc4)(c4ccccc4)OCC3=O)C2)c(O)c1", "note": "(stereo not given)", "inhibition": -1.56}
{"compound": "Cc1nnsc1C(=O)Nc1cccc(-c2cccc(-c3nc4ccccc4[nH]3)c2)c1", "inhibition": -2.07}
{"compound": "CCC(C)NCc1c(O)ccc2c(CNC(C)CC)c(O)ccc12", "note": "(stereo not given)", "inhibition": 2.13}
{"compound": "CC(=O)c1ccc(S(=O)(=O)N2CCC(C(=O)Nc3ccccc3N3CCCC3)CC2)cc1", "inhibition": -0.38}
{"compound": "Cc1cccc2nc(-c3cccc(-c4cccc(NC(=O)c5ccncc5)c4)c3)[nH]c12", "inhibition": 4.27}
{"compound": "CCCCCCCn1c2c(c(=N)c3c1CCC3)CCCC2", "inhibition": 80.1}
{"compound": "CCOc1ncccc1CN1CCC(N2CCc3cc(NC(=O)c4cc(C)on4)ccc32)C1", "note": "(stereo not given)", "inhibition": -0.18}
{"compound": "CC(C)(CNCCOc1ccc(Cl)cc1)c1nc(-c2ccnc(N)n2)c(-c2ccc(Cl)c(O)c2)[nH]1", "inhibition": 0.27}
{"compound": "CC(C)C[C@H](NC(=O)c1cc2ccccc2s1)C(=O)N[C@H]1CCN(Cc2ccc(I)c(OCCN3CCCC3)c2)C1", "inhibition": -0.29}
{"compound": "N=C(N)NCCN(Cc1ccccc1)c1ccccc1", "inhibition": 2.3}
{"compound": "CCOCCCn1c(=N)c(C(=O)NCc2ccc(OC)cc2)cc2c(=O)n3cccc(C)c3nc21", "inhibition": 3.8}
{"compound": "CCCCCN1CCC(NC(=O)c2ccc(C(=O)Nc3ccc(C(C)C)cc3)cc2)C1", "note": "(stereo not given)", "inhibition": 1.46}
{"compound": "COc1cccc(-c2cc(-c3ccc(NC(=O)c4ccccc4)cc3)c3c(N)ncnc3n2)c1", "inhibition": -2.31}
{"compound": "CN1CCCC(CN2CCN(Cc3cccc(-c4ccc(-c5nc6cc(F)ccc6[nH]5)cc4)c3)CC2)C1", "note": "(stereo not given)", "inhibition": 1.35}
{"compound": "O=C(Nc1ccccc1)N(Cc1cccc(-c2cccc(CNCc3ccc4c(c3)OCO4)c2)c1)C1CCN(Cc2ccccc2)CC1", "inhibition": 2.79}
{"compound": "Cc1ccc(C)c(Cn2c(N3CCC(C(=O)NCc4cccs4)CC3)nc3ccccc32)c1", "inhibition": -0.43}
{"compound": "CC(C)CNCc1ccc(-c2ccccc2CNC2CCN(Cc3ccccc3)CC2)cc1", "inhibition": 5.95}
{"compound": "OCc1c(Cl)cc(Cl)cc1CNCCCNc1nc2ccccc2[nH]1", "inhibition": 1.01}
{"compound": "O=C(/C=C/c1cccc(Br)c1)NCCCCCN1CCC(c2c[nH]c3ccccc23)CC1", "inhibition": 5.42}
{"compound": "Cc1ccc(C2CC(=O)CC(c3ccccn3)C2[N+](=O)[O-])cc1", "note": "(stereo not given)", "inhibition": -0.46}
{"compound": "O=C(Nc1cccc(CN2CCN(Cc3ccc(O)cc3)CC2)c1)c1ccc(Cl)c(Cl)c1", "inhibition": 2.47}
{"compound": "CCCCCCN1CCCN(Cc2ccc(C(=O)Nc3ccc(CC)cc3)cc2)CC1", "inhibition": 10.6}
{"compound": "CNC(=O)NC1CCN(Cc2c(-c3cccs3)nc3ccccc3c2C(=O)N[C@@H](C)C2CCCCC2)CC1", "inhibition": -1.52}
{"compound": "CCC(ON1C(N)=NC(N)=NC1(C)C)c1ccccc1", "note": "(stereo not given)", "inhibition": -3.19}
{"compound": "OCCNc1nc(Nc2ccc(F)cc2)nc2ccccc12", "inhibition": 2.07}
{"compound": "Cc1cccc(CNc2nc(C)cc(N[C@@H](CC(C)C)C(=O)NCc3cccc(F)c3)n2)c1", "inhibition": -0.42}
{"compound": "CCn1c(-c2nonc2N)nc2c(-c3cccc(Cl)c3)ncc(OCCCNCc3cnc(C)nc3N)c21", "inhibition": 2.98}
